From PubChem BioAssay AID489008 (National Center for Advancing Translational Sciences (NCATS), 2010)
Results filed as inconclusive are left out. The source made the active and inactive calls. Calls come from the whole dose curve; as a rule, active = well fitted inhibition curve with a large enough effect; inconclusive = small, poorly fitted or top-dose-only effect; inactive = flat fitted curve, though single readings scatter.

Target: Ferritin light chain (Equus caballus) (UniProt P02791)
Test: Confirmation Assay for Identification of Novel General Anesthetics; note: nearly all actives have a fitted effect of over 40% in size
Settings: apoferritin 1-aminoanthracene fluorescence displacement
How it was run: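 Competitive displacement of profluorescent 1-aminoanthracene from 10 uM horse-spleen apoferritin in 50% saturated 1-AMA/PBS; 10 min RT, fluorescence Ex 380/Em 535. Normalized to free 1-AMA and complex; four-parameter Hill fit.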
Potency is the fitted concentration of half-maximal effect.

Sequence of Ferritin light chain (Equus caballus) (P02791 2-175 limits assumed): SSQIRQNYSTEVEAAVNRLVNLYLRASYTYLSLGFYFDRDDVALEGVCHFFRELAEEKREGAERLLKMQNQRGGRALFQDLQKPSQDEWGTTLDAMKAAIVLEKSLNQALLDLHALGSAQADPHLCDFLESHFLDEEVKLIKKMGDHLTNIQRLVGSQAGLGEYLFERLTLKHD

Potency, active:
Cc1ccc(NC(=O)c2ccccc2)cc1OC(=O)c1ccccc1 28.2 µM, Cc1cccc(NC(=O)N2CCCCCC2)c1 11.2 µM, CCCC(C)NS(=O)(=O)c1ccc(OC)c(C)c1 (centres undefined) 20 µM, Cc1ccc(NC(=O)COC(=O)CSC(=S)N2CCOCC2)cc1 15.8 µM, Cc1ccc(NCc2ccccc2O)cc1 14.1 µM, c1cc2c(cc1NC1CCCCCC1)OCO2 8.91 µM, COc1ccc(CNC(=O)COC(=O)CCC2CCCCC2)cc1 15.8 µM, Cc1ccccc1CSCC(=O)N/N=C/c1cccs1 15.8 µM, Cc1ccc(Cn2cccc(NC(=O)NC3CCCCC3)c2=O)cc1 15.8 µM, Cc1cc(NS(=O)(=O)c2ccccc2)cc(Cl)c1O 11.2 µM, O=S(=O)(Nc1ccc2c(c1)CCC2)c1cccs1 17.8 µM, Cc1ccc(CNc2ncnc3c2cnn3-c2ccc(C)cc2C)cc1 15.8 µM, Nc1nc(SCc2ccc(Cl)cc2)ns1 12.6 µM, Cc1cc(C)n2nc(CC(=O)NC3CCCC(C)C3C)nc2n1 (centres undefined) 15.8 µM, CC1CCCC(NC(=O)COC(=O)c2ccc(N(C)C)cc2)C1C (centres undefined) 7.08 µM, COC(=O)c1ccc(/C=N/NC(=O)CC(=O)NC2CCCCC2)cc1 7.08 µM, Cc1nnc(SCc2ccc(F)cc2Cl)s1 22.4 µM, Cc1ccc(NC(=O)Cn2nc(-c3ccco3)ccc2=O)cc1Cl 28.2 µM, Fc1ccccc1CNc1ccc(Cl)cc1 11.2 µM
